Bioassay records (PubChem)
CYP2C9 inhib = human CYP2C9 inhibition; P11712; CYP2C9 Supersomes, luciferin-H conversion, luminescence; inhibition, % at 5 µM; 96,000 compounds, 20% hits; AID 777;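 active = blocking of liver enzyme CYP2C9 beyond about 50% at 5 µM, limit read from the data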
Target sequence (P11712 whole entry, looked up): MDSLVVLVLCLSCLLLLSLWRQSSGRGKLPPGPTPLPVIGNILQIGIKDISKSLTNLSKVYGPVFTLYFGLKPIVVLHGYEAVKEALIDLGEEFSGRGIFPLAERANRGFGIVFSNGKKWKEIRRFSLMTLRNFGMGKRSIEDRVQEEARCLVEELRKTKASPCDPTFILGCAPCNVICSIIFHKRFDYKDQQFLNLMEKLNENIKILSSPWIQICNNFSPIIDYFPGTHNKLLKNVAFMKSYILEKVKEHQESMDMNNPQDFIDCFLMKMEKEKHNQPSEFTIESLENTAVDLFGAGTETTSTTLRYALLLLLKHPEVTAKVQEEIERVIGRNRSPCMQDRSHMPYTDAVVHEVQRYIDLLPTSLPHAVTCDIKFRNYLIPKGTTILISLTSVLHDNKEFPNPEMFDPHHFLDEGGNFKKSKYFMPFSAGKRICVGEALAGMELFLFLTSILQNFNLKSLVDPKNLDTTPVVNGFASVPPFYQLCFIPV
PostGolgi yeast = growth inhibition of a yeast mutant, post-Golgi transport screen | post-Golgi transport phenotypic cell assay | inhibition, % at 10 µM | 98,000 compounds, 0.9% hits | AID 739;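 also: yeast cells grown in 1536-well plates; yeast grown about 18 h at 30C before absorbance read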
PostGolgi ctrl = growth of the yeast control strain, post-Golgi counter-screen; efflux-deficient yeast background strain, growth absorbance A615, 16 h; inhibition, % at 10 µM; 98,000 compounds, 5% hits; AID 738
CYP2C9 activ = activators of human CYP2C9; P11712; recombinant CYP2C9, luciferin-H conversion, luminescence; active compounds read high; factor 1 = untreated enzyme, 0 = blocked; activation factor at 5 µM; 96,000 compounds, 1.4% hits;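 active = activation factor of 2 or more for CYP2C9 at a 5 µM dose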;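 also: 0 = sulfaphenazole-blocked wells and 1 = vehicle-only wells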
CYP2C19 inhib = inhibitors of human CYP2C19; P33261; CYP2C19 Supersomes, luciferin-H EGE luminescence, 30 min; inhibition, % at 5 µM; 96,000 compounds, 21% hits; AID 778;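 active = CYP2C19 inhibition above a set limit at 5 µM in the primary screen, cut at about 50% in these data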;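 also: plate controls were negative control wells for no effect and 2.5 mM tranylcypromine positive control for full effect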
CYP2C19 act = cytochrome P450 2C19 (human) activation. recombinant CYP2C19, luciferin-H EGE luminescence; active compounds read high; 0 = fully inhibited enzyme, 1 = untreated enzyme. P33261. 96,000 tested, under 10 active. activation factor at 5 µM. AID 1025;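 active = activation factor of at least 2 at 5 µM in the primary screen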;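 also: 0 = wells with 2.5 mM tranylcypromine and 1 = vehicle-only wells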
Numbers without * were called inactive; / = no result given. In the library only some 32% were active in any assay of this set; here they are far more common. Rule as the data show it, unless noted: active = inhibition above about 30%; inactive = the rest.

SMILES	CYP2C9 inhib	PostGolgi yeast	PostGolgi ctrl	CYP2C9 activ	CYP2C19 inhib	CYP2C19 act
CCC(C(=O)OC)n1cnc2c(cnn2-c2ccc(Cl)cc2)c1=O (stereo not given)	22	1	41*	0.8	-4	1
Cn1c(CC(=O)Nc2ccccc2)nnc1SCCOc1ccccc1	10	5	4	0.9	13	0.9
CCOC(=O)c1[nH]c(=O)[nH]c1COC(=O)c1cc2ccccc2o1	57*	4	12	0.4	12	0.9
CC1(C)C(=O)OC(C(=O)c2ccc(C(C)(C)C)cc2)C(C)(C)C1=O (stereo not given)	40	7	11	0.6	5	0.9
COc1cc(NS(=O)(=O)c2ccc(C)c(C)c2)c(OC)cc1Cl	95*	-7	47*	0.1	100*	0
CC(=O)Nc1ccc(C(=O)CSc2nc3ccccc3n2CC(=O)N2CCCC2)cc1	42	-5	-2	0.6	24	0.8
O=C(O)CCc1ccc(-c2ccccc2)n1NC(=O)c1sc2ccccc2c1Cl	24	5	3	0.8	-11	1.1
COc1cccc(CC(NC(C)=O)C(=O)NC2CCN(c3nc(C)cc(C)c3C#N)CC2)c1 (stereo not given)	28	1	16	0.7	67*	0.3
CCCCc1oc2c(c(=O)c1C)C(=O)CC(c1ccccc1)C2 (stereo not given)	78*	14	20	0.2	100*	0
O=S1(=O)CC(N2CCCCC2)C(N2CCCCC2)C1 (stereo not given)	4	11	0	1	0	1
COc1ccccc1C(=O)NNC1=C(C(=O)C(F)(F)F)CCC1	21	4	18	0.8	6	0.9
CCn1c(CC(=O)Nc2ccccc2F)nnc1SCC(=O)N1CCN(c2ccccc2)CC1	44	-4	9	0.6	14	0.9
CCOc1ccccc1CNS(=O)(=O)c1ccc2c(c1)oc(=O)n2C	-129	-3	5	2.3*	78*	0.2
CCOCCCNCc1ccc(OC)c(OC)c1	61*	1	26	0.4	8	0.9
CCCCCCOC(=O)/C=C/c1c(C)[nH]c(=O)[nH]c1=O	10	23	-1	0.9	18	0.8
Cc1cccc(N2CCN(C(=O)c3ccncc3)CC2C)c1 (stereo not given)	49	-1	12	0.5	100*	0
COc1ccc(/C=N/NC(=O)c2ccoc2C)cc1COc1ccc(Cl)cc1	37	11	49*	0.6	14	0.9
COc1ccc(OC)c(C2CC(=O)N3CN(c4ccc(C)c(Cl)c4)CSC3=C2C#N)c1 (stereo not given)	96*	-3	6	0	54*	0.5
CCc1ccc(N(C(C)=O)C2C=CS(=O)(=O)C2)cc1 (stereo not given)	12	-4	5	0.9	27	0.7
COc1ccc(C(c2nnnn2Cc2cccs2)N2CCN(c3ccccc3F)CC2)cc1 (stereo not given)	90*	-2	18	0.1	92*	0.1
Cc1ccc(S(=O)(=O)c2c(N)n(CCN3CCOCC3)c3nc4ccccc4nc23)cc1C	0	27	2	1	72*	0.3
O=S(=O)(c1cccc(C(F)(F)F)c1)N(CCCN1CCOCC1)Cc1cccs1	21	-1	13	0.8	64*	0.4
COC(=O)CSc1cc(SCC(=O)OC)c(C#N)c(SCC(=O)OC)c1	52*	-9	-2	0.5	38	0.6
CCOC(=O)CSc1nnc(CNc2cccc(Cl)c2)n1-c1ccccc1	27	-10	11	0.7	56*	0.4
Oc1cccc(-c2nc3ccc4ccccc4c3c3c2CCC3)c1	37	55*	44*	0.6	20	0.8
SMILES	CYP2C9 inhib	PostGolgi yeast	PostGolgi ctrl	CYP2C9 activ	CYP2C19 inhib	CYP2C19 act
CSc1cc(-c2ccccc2)n(Cc2c(Cl)cccc2Cl)c(=O)c1C#N	75*	-7	-1	0.2	23	0.8
C#CCOc1ccc(Cl)cc1/C=N/O	45	16	5	0.6	51*	0.5
Cc1ccc(N(C(=O)CCC(=O)Nc2cc(C)on2)C(C(=O)NC2CCCC2)c2ccncc2)cc1 (stereo not given)	69*	-20	2	0.3	64*	0.4
COc1ccc(N2CCN(C(=O)CN3C(=O)c4ccccc4S3(=O)=O)CC2)cc1	2	10	16	1	-1	1
CC(Sc1nc2ccc(Br)cc2[nH]1)C(=O)O (stereo not given)	6	-3	-4	0.9	6	0.9
C/C(=N\OC(=O)NC(C)C)c1sc(-c2ccc(Cl)cc2)nc1C	45	-2	36*	0.5	21	0.8
CCN(C(=O)CSc1nnc(Cn2nnc3ccccc32)o1)c1nc(-c2ccccc2)cs1	40	0	35*	0.6	26	0.7
CCN(CC)CCCNC(=O)c1sc2nc(-c3ccc(F)cc3)cn2c1C	-4	16	4	1	-6	1.1
CCOC(=O)c1oc2ccccc2c1NC(=O)c1cc(OC)cc(OC)c1	13	0	10	0.9	8	0.9
O=C1CC(c2ccccc2)n2nc(N3C(=O)CCC3=O)nc2N1 (stereo not given)	1	-4	10	1	-8	1.1
Cc1ccccc1Nc1nc(N)nc(CSc2nc3ccccc3c(=O)n2C)n1	82*	1	8	0.2	68*	0.3
Cc1ccc(Sc2ccc(NC(=O)c3ccc(S(C)(=O)=O)cc3Cl)cc2)cc1	-18	-11	6	1.2	-12	1.1
CN1C(=O)C(O)(CC(=O)c2cccc(-n3cccc3)c2)c2ccccc21 (stereo not given)	9	-1	22	0.9	12	0.9
CCc1nc(SCC(=O)NNC(=O)C(C)C)c2ccccc2n1	-37	7	-6	1.4	18	0.8
CC1CCCN(C(=O)CSCC(=O)Nc2nc(-c3cccs3)cs2)C1 (stereo not given)	31	-5	64*	0.7	39	0.6
CCCCC(=O)Nc1cccc(NC(=O)c2ccccc2Br)c1	73*	0	-3	0.3	58*	0.4
CSc1ccc(CNc2ccc(Cl)cc2)cc1	3	-4	2	1	96*	0
CCOCCCn1c(-c2ccc(Cl)cc2)n[nH]c1=S	51*	-10	-3	0.5	84*	0.2
Cc1cc(-n2ccc(=O)[nH]c2=O)nc(-c2ccccc2)n1	2	1	31*	1	0	1
O=S1CCCSC1c1cccnc1 (stereo not given)	-5	0	3	1.1	-5	1
Cc1ccc(-n2ncc3c(=O)n(CC(=O)NCc4ccco4)cnc32)cc1C	-4	2	4	1	-4	1
